Several values for one entry are separate records, joined by “and”; a condition that tells them apart may be missing. Equal values may be shown once. Records with an inconclusive call do not appear. Activity calls are given as the source filed them. Unless noted, calls come from the whole dose curve; as a rule, active = well fitted curve in the direction sought with a large enough effect in the repeat runs; inconclusive = weak or mixed curves; inactive = no such curve, though single readings can be large; an effect the other way counts as inactive or inconclusive.
Assays:
[1] = qHTS assay to identify small molecule antagonists of the glucocorticoid receptor (GR) signaling pathway - cell viability counter screen (AID 720693); note: nearly all actives have a fitted effect of over 55% in size; note: potency is the fitted concentration of half-maximal effect
[2] = qHTS assay for identifying genotoxic compounds that show differential cytotoxicity against isogenic chicken DT40 cell lines with known DNA damage response pathways - wild type cell line (AID 743012); note: nearly all actives have a fitted effect of over 60% in size; note: potency is the fitted concentration of half-maximal effect
Outline: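 Quantitative HTS on parental DT40 cells: 40 h compound treatment at 37 C/5% CO2, with viability then determined by CellTiter-Glo luminescence. Values serve as the DNA repair-proficient reference for differential cytotoxicity.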

[3] = qHTS assay for identifying genotoxic compounds that show differential cytotoxicity against isogenic chicken DT40 cell lines with known DNA damage response pathways - Rev3 mutant cell line (AID 743014); note: nearly all actives have a fitted effect of over 55% in size; note: potency is the fitted concentration of half-maximal effect
[4] = qHTS assay for identifying genotoxic compounds that show differential cytotoxicity against isogenic chicken DT40 cell lines with known DNA damage response pathways - Rad54/Ku70 mutant cell line (AID 743015); note: nearly all actives have a fitted effect of over 60% in size; note: potency is the fitted concentration of half-maximal effect
[5] = qHTS assay to identify small molecule antagonists of the androgen receptor (AR) signaling pathway - cell viability counter screen (AID 743033; note: nearly all actives have a fitted effect of over 45% in size; note: potency is the fitted concentration of half-maximal effect)
[6] = qHTS assay to identify small molecule antagonists of the androgen receptor (AR) signaling pathway using the MDA cell line - cell viability counter screen (AID 743041; note: nearly all actives have a fitted effect of over 45% in size; note: potency is the fitted concentration of half-maximal effect)
Outline: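 R1881-driven MDA-kb2 AR-luc cells, 3,000/well, were dosed with library compounds for 16 h; cell health came from CellTiter-Fluor fluorescence in the reporter wells.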

[7] = qHTS assay to identify small molecule antagonists of the thyroid receptor (TR) signaling pathway - cell viability counter screen (AID 743064); note: nearly all actives have a fitted effect of over 50% in size; note: potency is the fitted concentration of half-maximal effect
Outline: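 CellTiter-Fluor readout, 30 min at 37 °C/5% CO2, following 23.5 h incubation of GH3.TRE-Luc cells with test compound and 1 nM T3 (final).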

[8] = qHTS assay to identify small molecule antagonists of the thyroid receptor (TR) signaling pathway (AID 743065); note: nearly all actives have a fitted effect of over 55% in size; note: potency is the fitted concentration of half-maximal effect
Outline: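 Antagonism measured as loss of luciferase signal in GH3 cells stably carrying a TRE-luciferase reporter, co-treated with compound and T3 (1 nM final) for 23.5 h at 37 C. Viability was read in the same well by CellTiter-Fluor.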

[9] = system: thyroid hormone receptor (rat, GH3 cells); test: qHTS assay to identify small molecule agonists of the thyroid receptor (TR) signaling pathway (AID 743066; calls by dose curve)
[10] = target: Estrogen receptor (Homo sapiens) (UniProt P03372); test: qHTS assay to identify small molecule antagonists of the estrogen receptor alpha (ER-alpha) signaling pathway (AID 743069; active = well fitted curve in the direction sought with a large enough effect in the signal ratio in the repeat runs, not every such curve was filed as active; the % refers to the signal ratio)
Outline: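 Compound effects are measured against 17beta-estradiol stimulation in HEK293 cells with a UAS-controlled beta-lactamase reporter for ER-alpha. Exposure lasts 18 hr at 37C; LiveBLAzer B/G FRET substrate follows for 2 hr at room temperature.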

[11] = qHTS assay to identify small molecule antagonists of the estrogen receptor alpha (ER-alpha) signaling pathway - cell viability counter screen (AID 743074; calls by dose curve;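 note: HEK293 cells carrying ER-alpha-UAS-bla reporter stimulated with 17beta-estradiol; nearly all actives have a fitted effect of over 45% in size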; note: potency is the fitted concentration of half-maximal effect)
[12] = target: Estrogen receptor (Homo sapiens) (UniProt P03372); test: qHTS assay to identify small molecule agonists of the estrogen receptor alpha (ER-alpha) signaling pathway (AID 743075; calls by dose curve); conditions: HEK293 ER-alpha-UAS-bla, beta-lactamase FRET ratio, 18 h; activation: at 70.1 µM (top of the series)
[13] = target: Estrogen receptor (Homo sapiens) (UniProt P03372); test: qHTS assay to identify small molecule agonists of the estrogen receptor alpha (ER-alpha) signaling pathway using the BG1 cell line (AID 743079); conditions: BG1Luc4E2 cells, ERE-luciferase agonist, 22 h; note: nearly all actives have a fitted effect of over 20% in size
[14] = qHTS assay to identify small molecule antagonists of the estrogen receptor alpha (ER-alpha) signaling pathway using the BG1 cell line (AID 743080; calls by dose curve; note: nearly all actives have a fitted effect of over 25% in size)
Outline: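 Antagonist mode: compounds in DMSO were pinned onto BG1-Luc-4E2 cells alongside 17beta-estradiol agonist, incubated 21.5 h, and ERE-driven luciferase measured with ONE-Glo. Cytotoxicity was multiplexed using CellTiter-Fluor fluorescence.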

[15] = qHTS assay to identify small molecule antagonists of the estrogen receptor alpha (ER-alpha) signaling pathway using the BG1 cell line - cell viability counter screen (AID 743081);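 note: compound given together with 17beta-estradiol as the ER stimulus; nearly all actives have a fitted effect of over 45% in size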; note: potency is the fitted concentration of half-maximal effect
Aromatase (Homo sapiens) = Aromatase (Homo sapiens) (UniProt P11511); test: qHTS assay to identify aromatase inhibitors (AID 743083); note: nearly all actives have a fitted effect of over 55% in size; note: potency is the fitted concentration of half-maximal effect
[16] = target: Androgen receptor (Homo sapiens) (UniProt P10275); test: qHTS assay to identify small molecule antagonists of the androgen receptor (AR) signaling pathway (AID 743035; active = well fitted inhibition curve with a large enough effect in the signal ratio in the repeat runs, not every such curve was filed as active; the % refers to the signal ratio)
Outline: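 Cell line: GeneBLAzer AR-UAS-bla GripTite (HEK293). Stimulus: R1881 added after compound. Exposure: 16 h, 37C, 5% CO2. Readout: LiveBLAzer B/G FRET fluorescence after 2 h at room temperature.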

[17] = target: Androgen receptor (Homo sapiens) (UniProt P10275); test: qHTS assay to identify small molecule agonists of the androgen receptor (AR) signaling pathway (AID 743036; active = well fitted activation curve with a large enough effect in the signal ratio in the repeat runs, with a control signal flat, not every such curve was filed as active; the % refers to the signal ratio)
Outline: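 Following a 4 h settling period, AR-UAS-bla HEK293 cells were dosed with compounds for 16 h at 37C. A 2 h room-temperature incubation with LiveBLAzer B/G FRET substrate preceded the fluorescence measurement.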

[18] = target: Androgen receptor (Homo sapiens) (UniProt P10275); test: qHTS assay to identify small molecule antagonists of the androgen receptor (AR) signaling pathway using the MDA cell line (AID 743042; note: nearly all actives have a fitted effect of over 55% in size; note: potency is the fitted concentration of half-maximal effect)
Outline: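 Antagonist mode: compounds plus R1881 agonist added to MDA-kb2 AR-luc cells, incubated 16 h at 37C. Luciferase reporter luminescence quantified, with multiplexed CellTiter-Fluor readout for cell viability.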

[19] = target: Androgen receptor (Homo sapiens) (UniProt P10275); test: qHTS assay to identify small molecule agonists of the androgen receptor (AR) signaling pathway using the MDA cell line (AID 743040; note: nearly all actives have a fitted effect of over 20% in size)
Outline: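 After a 5 h incubation at 37C and 0% CO2, MDA-kb2 reporter cells were dosed with compounds in DMSO and kept 16 h under the same conditions. Luciferase activity was then read as luminescence with ONE-Glo.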
% is set by controls: 0 for no effect and ±100 for the full control effect.

Chain of Aromatase (Homo sapiens) (P11511 whole entry, looked up): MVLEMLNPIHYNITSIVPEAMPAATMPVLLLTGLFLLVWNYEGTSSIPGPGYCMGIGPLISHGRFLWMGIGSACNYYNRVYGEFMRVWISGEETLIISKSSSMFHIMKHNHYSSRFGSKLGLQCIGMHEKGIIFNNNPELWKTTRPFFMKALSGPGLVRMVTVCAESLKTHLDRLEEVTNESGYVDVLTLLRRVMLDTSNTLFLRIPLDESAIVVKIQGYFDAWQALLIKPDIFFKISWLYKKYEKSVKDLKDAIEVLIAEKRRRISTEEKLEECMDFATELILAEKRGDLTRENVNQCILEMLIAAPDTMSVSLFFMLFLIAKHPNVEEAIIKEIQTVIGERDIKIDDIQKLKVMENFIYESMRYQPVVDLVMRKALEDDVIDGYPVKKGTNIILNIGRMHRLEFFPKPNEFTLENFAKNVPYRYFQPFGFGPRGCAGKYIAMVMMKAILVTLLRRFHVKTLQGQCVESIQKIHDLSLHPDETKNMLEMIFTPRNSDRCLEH
Chain of Androgen receptor (Homo sapiens) (P10275 whole entry, looked up): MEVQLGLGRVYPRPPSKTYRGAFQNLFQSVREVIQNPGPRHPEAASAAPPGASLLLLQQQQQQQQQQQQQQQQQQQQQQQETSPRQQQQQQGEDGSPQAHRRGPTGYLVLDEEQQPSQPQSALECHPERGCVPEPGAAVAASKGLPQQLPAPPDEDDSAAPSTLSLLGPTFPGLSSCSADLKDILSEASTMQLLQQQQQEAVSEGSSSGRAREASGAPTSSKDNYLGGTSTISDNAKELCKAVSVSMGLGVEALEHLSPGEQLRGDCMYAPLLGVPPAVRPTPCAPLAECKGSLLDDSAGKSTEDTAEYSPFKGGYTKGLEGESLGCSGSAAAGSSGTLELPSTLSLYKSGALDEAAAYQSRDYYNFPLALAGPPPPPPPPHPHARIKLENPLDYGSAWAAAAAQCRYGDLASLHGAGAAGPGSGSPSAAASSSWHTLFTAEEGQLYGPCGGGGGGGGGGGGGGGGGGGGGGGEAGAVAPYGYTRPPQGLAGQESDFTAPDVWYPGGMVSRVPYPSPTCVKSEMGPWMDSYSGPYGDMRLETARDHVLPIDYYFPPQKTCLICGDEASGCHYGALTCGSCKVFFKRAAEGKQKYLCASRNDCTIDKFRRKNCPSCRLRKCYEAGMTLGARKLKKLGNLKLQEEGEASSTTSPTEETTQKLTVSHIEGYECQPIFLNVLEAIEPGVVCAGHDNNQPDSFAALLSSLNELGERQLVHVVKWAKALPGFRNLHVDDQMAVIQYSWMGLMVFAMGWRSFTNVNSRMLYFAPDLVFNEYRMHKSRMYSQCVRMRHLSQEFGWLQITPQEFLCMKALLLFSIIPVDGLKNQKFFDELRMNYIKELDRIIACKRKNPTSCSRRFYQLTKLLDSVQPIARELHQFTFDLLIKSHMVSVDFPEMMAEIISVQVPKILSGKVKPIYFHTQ
Chain of Estrogen receptor (Homo sapiens) (P03372 whole entry, looked up): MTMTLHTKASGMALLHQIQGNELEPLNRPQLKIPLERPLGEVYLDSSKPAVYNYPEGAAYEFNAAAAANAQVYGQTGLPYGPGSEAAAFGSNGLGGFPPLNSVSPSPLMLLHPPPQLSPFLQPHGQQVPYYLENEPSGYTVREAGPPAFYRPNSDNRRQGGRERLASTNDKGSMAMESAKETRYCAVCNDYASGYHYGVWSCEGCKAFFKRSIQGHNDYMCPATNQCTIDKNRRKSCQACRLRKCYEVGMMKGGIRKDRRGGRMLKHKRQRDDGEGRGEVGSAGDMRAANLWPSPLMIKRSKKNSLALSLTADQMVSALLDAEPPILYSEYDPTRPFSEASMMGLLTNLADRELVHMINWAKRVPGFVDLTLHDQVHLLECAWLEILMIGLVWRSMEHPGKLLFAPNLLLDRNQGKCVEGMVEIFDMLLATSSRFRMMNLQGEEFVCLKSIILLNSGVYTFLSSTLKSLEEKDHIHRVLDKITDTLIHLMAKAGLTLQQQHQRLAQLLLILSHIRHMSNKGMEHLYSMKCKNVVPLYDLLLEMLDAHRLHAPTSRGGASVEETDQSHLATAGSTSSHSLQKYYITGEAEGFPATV

CC(=O)OCC(C)OC(C)=O (stereo not drawn)
inactive: Potency [1] | Potency [2] | Potency [3] | Potency [4] | Potency [5] | Potency [6] | Potency [7] | Potency [8] | Potency [9] | Potency [10] | Potency [11] | Potency [12] | activation ([13]; at 70.3 µM (top of the series)) 5.73% | Potency [14] | Potency [15] | Potency (Aromatase (Homo sapiens))

O=C(O)c1ccc(Cl)c(Cl)c1
inactive: Potency [1] | Potency [2] | Potency [3] | Potency [4] | Potency [5] | Potency [16] | Potency [17] | Potency [6] | Potency [7] | Potency [8] | Potency [9] | Potency [11] | Potency [12] | activation ([13]; at 70.3 µM (top of the series)) -5.68% | Potency [14] | Potency [15] | Potency (Aromatase (Homo sapiens))

Oc1ccc(Cl)cc1Sc1cc(Cl)ccc1O
inactive: Potency [9] | Potency [12] | Potency [14] | Potency [15]
active: Potency [1] 16.9 µM and 19.5 µM | Potency [2] 10.6 µM and 30.6 µM | Potency [3] 11.9 µM and 19.3 µM | Potency [4] 16.8 µM and 24.3 µM | Potency [5] 21.3 µM and 13.8 µM | Potency [6] 29.8 µM and 61 µM | Potency [7] 11.9 µM and 7.68 µM | Potency [8] 5.96 µM and 2.73 µM | Potency [11] 19 µM and 38.8 µM | Potency (Aromatase (Homo sapiens)) 26.6 µM and 27.3 µM

CSc1cnc(C)cn1
inactive: Potency [1] | Potency [2] | Potency [3] | Potency [4] | Potency [5] | Potency [6] | Potency [7] | Potency [8] | Potency [9] | Potency [10] | Potency [11] | Potency [12] | activation ([13]; at 95 µM (top of the series)) 0.548% | Potency [14] | Potency [15] | Potency (Aromatase (Homo sapiens))

Clc1ccc2cc3ccccc3cc2c1
inactive: Potency [1] | Potency [2] | Potency [3] | Potency [4] | Potency [5] | Potency [17] | Potency [6] | Potency [18] | Potency [7] | Potency [8] | Potency [9] | Potency [10] | Potency [11] | Potency [15] | Potency (Aromatase (Homo sapiens))

COc1cc(/C=C/C(=O)O[C@H]2CC[C@]34C[C@]35CC[C@]3(C)[C@@H]([C@H](C)CCC=C(C)C)CC[C@@]3(C)[C@@H]5CC[C@H]4C2(C)C)ccc1O
inactive: Potency [1] | Potency [2] | Potency [3] | Potency [4] | Potency [5] | Potency [6] | Potency [7] | Potency [8] | Potency [9] | Potency [15] | Potency (Aromatase (Homo sapiens))

CN1CCC(Nc2ncc3ncnc(Nc4ccc(F)c(Cl)c4)c3n2)CC1
inactive: Potency [1] | Potency [5] | Potency [19] | Potency [18] | Potency [11]
active: Potency [2] 13.3 µM | Potency [3] 23.7 µM | Potency [4] 21.1 µM | Potency [7] 11.9 µM | Potency [8] 9.44 µM

CCCCCCCCCCC=O
inactive: Potency [1] | Potency [2] | Potency [3] | Potency [4] | Potency [5] | Potency [16] | Potency [19] | Potency [18] | Potency [7] | Potency [8] | Potency [9] | Potency [11] | Potency [15] | Potency (Aromatase (Homo sapiens))

Nc1ccc(N)c2ccccc12
inactive: Potency [17] | Potency [9] | Potency [12]
active: Potency [1] 21.8 µM | Potency [2] 15.3 µM | Potency [3] 5.44 µM | Potency [4] 6.85 µM | Potency [5] 12.3 µM | Potency [18] 17.2 µM | Potency [7] 30.6 µM | Potency [8] 48.5 µM | Potency [11] 21.8 µM | Potency [15] 5.44 µM

CCCCN1CCCC[C@H]1C(=O)Nc1c(C)cccc1C
inactive: Potency [1] | Potency [2] | Potency [3] | Potency [4] | Potency [5] | Potency [17] | Potency [19] | Potency [6] | Potency [7] | Potency [8] | Potency [9] | Potency [10] | Potency [11] | Potency [12] | activation ([13]; at 70.3 µM (top of the series)) -9.26% | Potency [14] | Potency [15] | Potency (Aromatase (Homo sapiens))

NNC(=O)c1cccc(C(=O)NN)c1
inactive: Potency [1] | Potency [2] | Potency [3] | Potency [4] | Potency [5] | Potency [16] | Potency [17] | Potency [6] | Potency [18] | Potency [7] | Potency [8] | Potency [9] | Potency [10] | Potency [11] | Potency [12] | activation ([13]; at 70.3 µM (top of the series)) 4.33% | Potency [14] | Potency [15] | Potency (Aromatase (Homo sapiens))

From PubChem BioAssay (Tox21)
